Where “and” joins values, the source holds several entries; their conditions need not be identical. Identical values can stand only once. The campaign covered roughly 16,000 compounds. About 120 (0.75%) were called active. Roughly 4% stayed inconclusive and do not appear here. This is one part of a sample in which actives are shown more often than they occur. Calls follow the shape of the dose curve; as a rule, active = well fitted inhibition curve with a large enough effect; inconclusive = small, poorly fitted or top-dose-only effect; inactive = no such curve, though single readings can be large or run the other way. The source holds several records for some structures; these can differ, active in one and inactive in another.
target: Rap guanine nucleotide exchange factor 3 (Homo sapiens) (UniProt O95398); assay: Validation qHTS for antagonist of cAMP-regulated guanine nucleotide exchange factor 3 (EPAC1); settings: EPAC1 Rap1B-BODIPY-GDP exchange, fluorescence; series mostly up to 150 µM; activity change, negative = inhibition: at the top concentration; also: nearly all actives have a fitted effect of over 75% in size;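 as to activity change, negative = inhibition: plate controls were DMSO for no effect and ATA control for full effect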
In short: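 Nucleotide exchange followed as fluorescence loss when BODIPY-GDP leaves Rap1B (480 nm excitation, 540 nm emission), read at 5 min intervals over 30 min. Reaction: 100 nM EPAC1, 250 nM RAP1B-BODIPY-GDP, 50 uM GDP; ATA and DMSO define normalization.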
Potency is read from the fitted curve at half-maximal effect.

Rap guanine nucleotide exchange factor 3 (Homo sapiens), sequence (O95398 whole entry, looked up): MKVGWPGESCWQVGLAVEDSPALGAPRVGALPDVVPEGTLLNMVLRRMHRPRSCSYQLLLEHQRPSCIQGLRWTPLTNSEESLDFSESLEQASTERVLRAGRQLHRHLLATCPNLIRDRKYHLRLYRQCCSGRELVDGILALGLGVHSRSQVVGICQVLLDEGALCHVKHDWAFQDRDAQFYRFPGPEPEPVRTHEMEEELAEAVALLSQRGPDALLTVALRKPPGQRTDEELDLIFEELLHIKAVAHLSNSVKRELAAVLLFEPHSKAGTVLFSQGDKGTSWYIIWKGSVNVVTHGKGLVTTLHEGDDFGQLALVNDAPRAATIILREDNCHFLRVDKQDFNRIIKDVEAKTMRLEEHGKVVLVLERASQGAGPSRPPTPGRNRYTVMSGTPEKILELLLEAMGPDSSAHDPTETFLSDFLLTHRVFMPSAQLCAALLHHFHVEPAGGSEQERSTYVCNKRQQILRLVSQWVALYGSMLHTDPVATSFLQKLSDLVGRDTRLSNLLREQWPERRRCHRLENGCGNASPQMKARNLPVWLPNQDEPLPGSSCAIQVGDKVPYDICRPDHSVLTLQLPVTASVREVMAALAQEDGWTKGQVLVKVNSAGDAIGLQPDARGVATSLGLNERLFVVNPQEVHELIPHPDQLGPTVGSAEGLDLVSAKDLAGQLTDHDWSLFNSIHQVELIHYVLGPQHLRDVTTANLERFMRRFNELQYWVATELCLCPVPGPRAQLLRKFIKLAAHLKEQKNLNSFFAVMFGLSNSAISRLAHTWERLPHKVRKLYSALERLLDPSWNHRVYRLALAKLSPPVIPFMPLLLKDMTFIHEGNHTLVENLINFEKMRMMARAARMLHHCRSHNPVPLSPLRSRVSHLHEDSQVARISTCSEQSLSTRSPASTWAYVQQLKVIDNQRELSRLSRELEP

Activity change, negative = inhibition, inactive:
Cc1cc(=O)oc2c(O)c(O)ccc12 1.89%
O=c1cc(-c2ccc(O)cc2)oc2cc(O[C@H]3OC(CO)C(O)C(O)C3O)cc(O)c12 (stereo partly specified) 5.46%
CC(=O)Oc1c(-c2ccccc2)oc2c(CC=C(C)C)c3c(c(OC(C)=O)c2c1=O)C=CC(C)(C)O3 6.65%
CN(CCOc1ccc(CC2SC(=O)NC2=O)cc1)c1ccccn1 (stereo unspecified) 16.9%
Cc1cccc(CNC(=O)c2cnn(-c3nccc(-c4ccccc4F)n3)c2C)n1 18.3%
CCCCCCCCCCCCCCCCSCC(COC)COP(=O)([O-])OCC[N+](C)(C)C (stereo unspecified) 5.55%
CCCc1nc(C(C)(C)O)c(C(=O)OCc2oc(=O)oc2C)n1Cc1ccc(-c2ccccc2-c2nn[nH]n2)cc1 20.8%
O=C1CC[C@@H](CN(Cc2cccnc2)C2CCN(c3ccc(NC(=O)c4cnccn4)cc3)CC2)N1 -4.84%
COc1cc(=O)n2c(c1C(=O)N(C)Cc1nonc1C)CCN(Cc1ccc(F)cc1)CC2 -0.441%
O=C(NCC1CCC2(CCN(Cc3c[nH]c4ccccc34)CC2)O1)C1CCOCC1 (stereo unspecified) 2.25%
COCC(=O)Nc1cc(C(=O)N2CCCC(C(N)=O)C2)cc2nc(-c3ccccc3)n(C)c12 (stereo unspecified) 7.12%
CS(=O)(=O)OCCCNCCCOS(C)(=O)=O 27.9%
CC(=O)N1CCC2(CC1)CN(c1cccc(-c3ccccc3)c1)C2 4.97%
CC(C)c1ccc(CN2CCC3(CCC(CNC(=O)c4ccn(C)n4)O3)CC2)cc1 (stereo unspecified) 19.7%
Cc1cc(NC(=O)Nc2ccc(N(C)C)cc2)c2cc(F)cc(F)c2n1 -16.4%
N#Cc1cccc(NC(=O)N2CCC3(CC2)CCN(C(=O)c2cnccn2)CC3)c1 12.3%
Cc1ccc(C(=O)N(Cc2cc3cc4c(cc3nc2N2CCOCC2)CCC4)CC2CCCO2)cc1 (stereo unspecified) -21%
[N-]=[N+]=Nc1nc2c(N)ncnc2n1C1OC(CO)C(O)C1O (stereo unspecified) -15.6%
COc1cc(O)c(C(=O)c2ccccc2)cc1S(=O)(=O)O 21.5%
COc1ccc(-c2nc3cnc(N(C)C)nc3n(C)c2=O)cc1 17%
O=C(c1cccc(F)c1)N1CCC2(CCCN(c3ccncc3)C2)CC1 6.3%
O=C(NCC1Cc2cccc(-c3cnccn3)c2O1)c1ccc2c(c1)OCCO2 (stereo unspecified) -2.15%
O=C(NCc1cccnc1)[C@@H]1CC=C[C@@H]2CCN(Cc3ccc(Cl)c(Cl)c3)C(=O)[C@@H]21 0.262%
FC(F)(F)c1ccccc1-c1cncnc1NCCc1cnc[nH]1 3.78%
Cc1ncc2c(c1CNC(=O)c1ccc3c(c1)OCO3)CCN(C(=O)c1scc3c1CCCC3)C2 15.5%
Cc1nc(N=Nc2ccc(C(=O)O)cc2)c(COP(=O)(O)O)c(C=O)c1O -0.558% [at 75.8 µM]
Cc1nc(N=Nc2cc(S(=O)(=O)O)c3cc([N+](=O)[O-])cc(S(=O)(=O)O)c3c2)c(COP(=O)(O)O)c(C=O)c1O 26.4% [at 75.8 µM]
Oc1c(Cl)cc(Cl)c2cccnc12 7.71%
Cc1ccccc1C1(CC(=O)N2CCN(C)CC2)CC(=O)N(Cc2ccncc2)C1=O (stereo unspecified) 20.6%
O=S(=O)(c1ccccc1)N1CCC2(CCCN(c3ccccc3)C2)CC1 5.08%
COc1c(O)cc2c(=O)oc3c(OC)c(O)cc4c(=O)oc1c2c34 -29.8%
O=C[C@H](O)[C@@H](O)[C@H](O[C@H]1O[C@H](CO)[C@@H](O[C@H]2O[C@H](CO)[C@@H](O)[C@H](O)[C@H]2O)[C@H](O)[C@H]1O)[C@H](O)CO 23%
C[C@@H]1C(=O)CC2C(C)(C)CCC[C@]2(C)[C@@]1(O)CCc1ccoc1 (stereo partly specified) -5.75%
OC(c1ccc2c(c1)CN(Cc1c[nH]c3ccccc13)CCO2)c1ccccn1 (stereo unspecified) 8.66%
NCCC(=O)N[C@H](Cc1cnc[nH]1)C(=O)O 7.46%
O=C(c1nc2ncccn2n1)N1CCOc2ccc(C(O)C(c3ccccc3)c3ccccc3)cc2C1 (stereo unspecified) -1.68%
C=C1c2cccc(O)c2C(O)=C2C(=O)[C@]3(O)C(O)=C(C(N)=O)C(=O)C(N(C)C)C3C(O)C12 (stereo partly specified) 9.9%
COc1ccc(-c2nc3cnc(Nc4ccccc4)nc3n(Cc3cccs3)c2=O)cc1 -3.69%
O=c1cc(-c2ccc(O)c(O)c2)oc2cccc(O)c12 -20.1%
COc1ccc(-n2c(CNC(=O)c3ccccc3C(F)(F)F)nnc2SC)cc1 4.49%
N#CC[C@H](Cc1ccccc1)N1CCN(Cc2ccccc2)CCC1=O 9.25%

Potency, inactive:
OCC1OC(n2cnc3c(=S)nc[nH]c32)C(O)C1O (stereo unspecified)
O=C(O)/C=C/c1ccc(O)c(O)c1
COc1ccc(-c2coc3cc(O)cc(O)c3c2=O)cc1
COc1ccc2c(c1)c(CC(=O)O)c(C)n2Cc1ccc(Cl)cc1
CC(=O)CC(c1ccccc1)c1c(O)c2ccccc2oc1=O (stereo unspecified)
O=C(/C=C/c1ccc(O)c(O)c1)OCCc1ccccc1
N#C/C(=C\c1ccc(O)c(O)c1)C(N)=O
Cc1ccc(C2(O)CCN(CCCC(=O)c3ccc(F)cc3)CC2)cc1
COc1ccccc1CCn1c(=O)cnc2cncnc21

Potency, 89.1 µM (active) and inactive:
C[C@H](NC(=O)/C(C#N)=C/c1ccc(O)c(O)c1)c1ccccc1

Potency, 79.4 µM (active) and inactive:
N#C/C(=C\c1ccc(O)c(O)c1)C(=O)Nc1ccccc1

Potency, active:
C/C1=C2N=C(/C=C3N=C(/C(C)=C4\[N-]C(C(CC(N)=O)C4(C)CCC(=O)NCC(C)OP(=O)([O-])OC4C(CO)OC(n5cnc6cc(C)c(C)cc65)C4O)C4(C)N=C1C(CCC(N)=O)C4(C)CC(N)=O)C(CCC(N)=O)C\3(C)C)C(CCC(N)=O)C/2(C)CC(N)=O.[CH3-].[Co+3] (stereo unspecified) 50.1 µM
CCc1oc2ccccc2c1C(=O)c1cc(I)c(O)c(I)c1 56.2 µM
NC(C(=O)O)c1cc(O)c(Cl)c(O)c1 (stereo unspecified) 56.2 µM
NC(Cc1ccc(O)c(O)c1)C(=O)O (stereo unspecified) 50.1 µM
Cc1c(S(=O)(=O)O)oc2c1C(=O)C(=O)c1c-2ccc2c1CCCC2(C)C 100 µM
COc1cc(C(=O)NS(=O)(=O)c2ccccc2C)ccc1Cc1cn(C)c2ccc(NC(=O)OC3CCCC3)cc12 89.1 µM
O=C(Nc1cc(C(=O)Nc2ccc(S(=O)(=O)O)cc2S(=O)(=O)O)cc(C(=O)Nc2ccc(S(=O)(=O)O)cc2S(=O)(=O)O)c1)Nc1cc(C(=O)Nc2ccc(S(=O)(=O)O)cc2S(=O)(=O)O)cc(C(=O)Nc2ccc(S(=O)(=O)O)cc2S(=O)(=O)O)c1 15.8 µM
Nc1cc(N)cc(N)c1 44.7 µM
O=C(O)C1=CC(=C(c2ccc(O)c(C(=O)O)c2)c2ccc(O)c(C(=O)O)c2)C=CC1=O 56.2 µM and 1.58 µM

Reference: PubChem BioAssay AID1645882 (National Center for Advancing Translational Sciences (NCATS), 2021)
